For five compounds, activation and Potency results are on record in PubChem BioAssay (NCATS).

The nature of assay [1]: qHTS assay for small molecule activators of the p53 signaling pathway (AID 651743; active = well fitted activation curve with a large enough effect in the signal ratio, not every such curve was filed as active; the % refers to the signal ratio; note: % of control where 0% means no effect). The note with it: HCT-116 p53RE-bla, beta-lactamase FRET ratio, 16 h; stronger effect = higher value. Put shortly:
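Here HCT-116 cells with an integrated p53-responsive beta-lactamase gene were incubated with compounds (16 hours, 37 C) after a 5-hour plating period; beta-lactamase activity was detected as fluorescence intensity via B/G FRET substrate.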

Assay [2] is described as follows: qHTS assay for small molecule agonists of the antioxidant response element (ARE) signaling pathway (AID 651741; active = well fitted activation curve with a large enough effect in the signal ratio; the % refers to the signal ratio; note: potency is the fitted concentration of half-maximal effect; for activation: % of control where 0% means no effect). The note with it: HepG2 ARE-bla reporter, beta-lactamase FRET ratio, 16 h; series mostly up to 96 µM. In outline: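 Beta-lactamase reporter expression driven by the antioxidant response element in HepG2 cells was detected by fluorescence with LiveBLAzer B/G FRET substrate (2 h, room temperature) following 16 h compound treatment at 37 C.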
In general terms: In qHTS, concentration-response curves come from the screen itself.

Assay [3] in a line: qHTS assay for small molecule activators of the nuclear factor-kappa B (NF-kB) signaling pathway (AID 651749; active = well fitted activation curve with a large enough effect in the signal ratio; the % refers to the signal ratio; note: % of control where 0% means no effect). Conditions: NF-kB-bla ME-180 cells, beta-lactamase FRET ratio, 16 h; activation: stronger effect = higher value. Put shortly:
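Beta-lactamase reporter expression, controlled by NF-kB response elements in ME-180 cells, was quantified fluorometrically via FRET disruption; cells at 2,000/well had been incubated with 23 nL test compound for 16 hr.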

Assay [4] in a line: qHTS assay for small molecule disruptors of the mitochondrial membrane potential - 1 hr assay (AID 651754). Note: % is set by controls: 0 for no effect and ±100 for the full control effect; nearly all actives have a fitted effect of over 35% in size. Conditions: series mostly up to 92.2 µM. Put shortly: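 In this qHTS format, a 1 hr compound treatment of HepG2 cells precedes Mito-MPS staining, and membrane potential is judged from aggregate (red) against monomer (green) fluorescence intensity.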

Where “and” joins values, the source holds several entries; their conditions need not be identical. Equal values may be shown once. Records with an inconclusive call do not appear. Calls of active or inactive are those of the source. Unless noted, calls come from the whole dose curve.

Turning to `Cc1cc(CC(=O)O)n(C)c1C(=O)c1ccc(Cl)cc1`, the activation in assay [1] was -3.75% (inactive).
As to `C[C@]12C[C@H](O)[C@H]3[C@@H](CCC4=CC(=O)CC[C@@]43C)[C@@H]1CC[C@@H]2C(=O)CO`, the Potency result in assay [2] was “inactive”. Also, the activation was -3.81% (inactive) and -1.82% (inactive) in assay [1]; -1.35% (inactive) and 0.404% (inactive) in assay [3].
Regarding `CC1=C(/C=C/C(C)=C/C=C/C(C)=C/C(=O)O)C(C)(C)CCC1`, in assay [2], the Potency is 54.5 µM (active). The activation in assay [1] is 1.97% (inactive) and 6.17% (inactive); in assay [3], -2.87% (inactive) and -2.33% (inactive).
With `O=S(=O)(O)NC1CCCCC1`, in assay [3], the activation is -0.941% (inactive).
For `[Cl][In]([Cl])[Cl]`, in assay [1], the activation is -6.82% (inactive). For the same compound, the Potency result in assay [4] was “inactive”.
